# In PubChem BioAssay (NCATS):
# Inconclusive results are not listed. A number with no mark means an inactive call. Active and inactive are the calls of the source. Calls follow the shape of the dose curve; as a rule, active = well fitted inhibition curve with a large enough effect; inconclusive = small, poorly fitted or top-dose-only effect; inactive = no such curve, though single readings can be large or run the other way.
# System: Zika virus NS2B-NS3 protease (linked construct)
# Experiment: Primary screen NINDS Rhodamine qHTS for Zika virus inhibitors (AID 1347160); also: nearly all actives have a fitted effect of over 55% in size
# Settings: purified NS2B-NS3 protease, Rhodamine110 substrate fluorescence; series mostly up to 33.1 µM; activity change, negative = inhibition: at the top concentration
# In short: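 Single-chain NS2B-NS3 protease, 25 nM, pH 8.0; compounds preincubated 15 min. Activity: Rhodamine110 release from 1.5 microM substrate over 15 min, room temperature, data fitted to 4-parameter Hill.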
# % is scaled to controls: 0 for no effect and ±100 for the full control effect; potency is read from the fitted curve at half-maximal effect.
Compound,"activity change, negative = inhibition",Potency
COc1ccc(OC)c(C2C(C#N)=C(N)Oc3n[nH]c(-c4ccc5ccccc5c4)c32)c1 (configuration not stated),16.1% [at 57.1 µM],–
N=C(N)c1ccc2nc(-c3cc(CC(=O)NC(CC(=O)O)C(=O)O)cc(-c4cc(S(N)(=O)=O)ccc4O)c3O)[nH]c2c1 (configuration not stated),-10.2% [at 57.1 µM],–
C=C1CC[C@@H]2[C@](C)(CO)[C@H](O[C@@H]3O[C@H](CO)[C@@H](O)[C@H](O)[C@H]3O)CC[C@@]2(C)[C@@H]1C/C=C1/C(=O)OC[C@H]1O,-19.4%,–
CC(C)c1ccc2c(c1)C(O)CC1C(C)(C(=O)O)CCCC21C (configuration not stated),2.47%,–
O=C(/C=C/c1ccc(O)c(O)c1)OC[C@H]1O[C@@H](OC2CCCCC2O)[C@H](O)[C@@H](O)[C@@H]1O (some centres not stated),-6.64%,–
COc1cc(O)c(C(=O)O)c(CCc2ccccc2)c1,–,22.4 µM (active)
COc1c(C)c(OCC=C(C)C)cc2c1COC2=O,-9.88% [at 57.1 µM],–
